Structures can show the parent of a compound that is named as a salt.

This experiment concerns S. cerevisiae BY4741 (wild-type), vegetative growth in YPD. Kind of experiment: growth sensitivity score (doubling time z-score vs DMSO controls); higher = slower growth, strongly negative scores also mark growth inhibition (complete suppression), active = hit call of the paper. Summed up:
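Saccharomyces cerevisiae strains BY4741 and AD1-9 were seeded in rich medium in microtiter plates at an OD600 of 0.065. Compounds were added at a 1:100 dilution of DMSO stock. Optical density was read every 15 min for 24 hours on a Tecan GENios reader. Average doubling time was the time taken to reach a set generation point divided by generation number, and the growth sensitivity score was (compound mean − DMSO-control mean)/DMSO-control SD, using eight DMSO controls per experiment.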
For `O=C(O)c1cc(/N=N/c2ccc(S(=O)(=O)Nc3ccccn3)cc2)ccc1O` [Sulfasalazine] (stock concentration (mM, diluted 1:100): 10), the growth sensitivity score was -2.26.

`CCn1cc(C(=O)O)c(=O)c2cc(F)c(N3CCN(C)CC3)cc21` [Pefloxacin mesylate] (stock concentration (mM, diluted 1:100): 7.9): the growth sensitivity score is -1.1 (inactive).

Consider `CC(=O)CCCCn1c(=O)c2c(ncn2C)n(C)c1=O` [Pentoxifylline] (stock concentration (mM, diluted 1:100): 10), for which the growth sensitivity score was -0.51 (inactive).

With `Cc1ncc([N+](=O)[O-])n1CC(C)O` (stereo not drawn) [Secnidazole] (stock concentration (mM, diluted 1:100): 10), the growth sensitivity score is -0.7 (inactive).

`CN1C(C(=O)Nc2ccccn2)=C(O)c2ccccc2S1(=O)=O` [Piroxicam] (stock concentration (mM, diluted 1:100): 10): the growth sensitivity score is 0.09 (inactive).

In the case of `C[C@@H](c1ncncc1F)[C@](O)(Cn1cncn1)c1ccc(F)cc1F` [Voriconazole] (stock concentration (mM, diluted 1:100): 9.9), the growth sensitivity score was 43.3 (active).

`O=C1CN2Cc3c(ccc(Cl)c3Cl)N=C2N1` [Anagrelide hydrochloride] (stock concentration (mM, diluted 1:100): 8.8) registered a growth sensitivity score of -2.21.

Turning to `C[C@H]1[C@H](OC(=O)CCC(=O)O)O[C@@H]2O[C@@]3(C)CC[C@H]4[C@H](C)CC[C@@H]1[C@@]24OO3` [Artesunate] (stock concentration (mM, diluted 1:100): 10), the growth sensitivity score was 2.81 (active).
